# Reference: the supplement of paper PMC8728848
# This excerpt belongs to a sample that is enriched for the strongest signals.
# Tests used:
# Assay in all cases: glycan array binding signal (z-score within array); higher = stronger binding
# Conditions in all cases: glycan notation: IUPAC condensed, linker removed
# Fuc(a1-2)Gal(b1-3)GalNAc = molecular target: Fuc(a1-2)Gal(b1-3)GalNAc
# How it was run: (§1)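 Glycan array binding is given as a within-array Z-score, which can be read as non-binding when negative. The arrays, 3228 of them, came from the Consortium for Functional Glycomics database and were retained only where the protein sequence was available. Z-scores were averaged across arrays of the same protein sequence at different concentrations or buffers and across linkers.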
# [1] = molecular target: Fuc(a1-2)Gal(b1-3)GalNAc(a1-3)[Fuc(a1-2)]Gal(b1-4)GlcNAc
# How it was run: as §1
# [2] = molecular target: Fuc(a1-2)Gal(b1-3)GalNAc(b1-3)Gal(a1-4)Gal(b1-4)Glc
# How it was run: as §1
# [3] = molecular target: Fuc(a1-2)Gal(b1-3)GlcNAc(b1-2)Man(a1-3)[Fuc(a1-2)Gal(b1-3)GlcNAc(b1-2)Man(a1-6)]Man(b1-4)GlcNAc(b1-4)GlcNAc
# How it was run: as §1
# [4] = molecular target: Fuc(a1-2)Gal(b1-3)GlcNAc(b1-3)Gal(b1-4)Glc
# How it was run: as §1
# [5] = molecular target: Fuc(a1-2)Gal(b1-3)GlcNAc(b1-3)GalNAc
# How it was run: as §1
# [6] = molecular target: Fuc(a1-2)Gal(b1-3)[Fuc(a1-4)]GlcNAc(b1-2)Man(a1-3)[Fuc(a1-2)Gal(b1-3)[Fuc(a1-4)]GlcNAc(b1-2)Man(a1-3)]Man(b1-4)GlcNAc(b1-4)GlcNAc
# How it was run: as §1
# [7] = molecular target: Fuc(a1-2)Gal(b1-4)[Fuc(a1-3)]GlcNAc(b1-2)[Fuc(a1-2)Gal(b1-4)[Fuc(a1-3)]GlcNAc(b1-4)]Man(a1-3)[Fuc(a1-2)Gal(b1-4)[Fuc(a1-3)]GlcNAc(b1-2)Man(a1-6)]Man(b1-4)GlcNAc(b1-4)GlcNAc
# How it was run: as §1
# Fuc(a1-2)Gal6S(b1-4)Glc = molecular target: Fuc(a1-2)Gal6S(b1-4)Glc
# How it was run: as §1
# [8] = molecular target: Fuc(a1-2)Gal6S(b1-4)Glc6S
# How it was run: as §1
# [9] = molecular target: Fuc(a1-2)[Gal(a1-3)]Gal(b1-3)GalNAc(b1-3)Gal(a1-4)Gal(b1-4)Glc
# How it was run: as §1
# [10] = molecular target: Fuc(a1-2)[Gal(a1-3)]Gal(b1-4)GlcNAc(b1-2)Man(a1-3)[Fuc(a1-2)[Gal(a1-3)]Gal(b1-4)GlcNAc(b1-2)Man(a1-6)]Man(b1-4)GlcNAc(b1-4)GlcNAc
# How it was run: as §1
# [11] = molecular target: Fuc(a1-2)[GalNAc(a1-3)]Gal(b1-3)GlcNAc(b1-6)GalNAc
# How it was run: as §1
# [12] = molecular target: Fuc(a1-2)[GalNAc(a1-3)]Gal(b1-4)GlcNAc(b1-3)Gal(b1-4)GlcNAc
# How it was run: as §1
# [13] = molecular target: Fuc(a1-2)[GalNAc(a1-3)]Gal(b1-4)GlcNAc(b1-3)Gal(b1-4)GlcNAc(b1-3)Gal(b1-4)GlcNAc
# How it was run: as §1
# [14] = molecular target: Fuc(a1-2)[GalNAc(a1-3)]Gal(b1-4)GlcNAc(b1-6)GalNAc
# How it was run: as §1
# [15] = molecular target: Fuc(a1-2)[GalNAc(a1-3)]Gal(b1-4)[Fuc(a1-3)]GlcNAc
# How it was run: as §1
# Fuc(a1-3)GlcNAc = molecular target: Fuc(a1-3)GlcNAc
# How it was run: as §1
# Gal(a1-3)Gal(b1-3)GlcNAc = molecular target: Gal(a1-3)Gal(b1-3)GlcNAc
# How it was run: as §1
# [16] = molecular target: Gal(a1-3)Gal(b1-3)GlcNAc(b1-6)GalNAc
# How it was run: as §1
# Gal(a1-3)Gal(b1-4)GlcNAc = molecular target: Gal(a1-3)Gal(b1-4)GlcNAc
# How it was run: as §1
# Gal(b1-2)Gal = molecular target: Gal(b1-2)Gal
# How it was run: as §1
# [17] = molecular target: Gal(b1-3)GalNAc(a1-3)[Fuc(a1-2)]Gal(b1-4)GlcNAc
# How it was run: as §1
# [18] = molecular target: Gal(b1-3)GlcNAc(b1-3)Gal(b1-4)GlcNAc
# How it was run: as §1
# [19] = molecular target: Gal(b1-3)GlcNAc(b1-6)GalNAc
# How it was run: as §1
# Gal(b1-3)GlcNAc6S = molecular target: Gal(b1-3)GlcNAc6S
# How it was run: as §1
# [20] = molecular target: Gal(b1-3)[Fuc(a1-4)]GlcNAc(b1-2)Man
# How it was run: as §1
# [21] = molecular target: Gal(b1-3)[Fuc(a1-4)]GlcNAc(b1-2)Man(a1-3)[Gal(b1-3)[Fuc(a1-4)]GlcNAc(b1-2)Man(a1-6)]Man(b1-4)GlcNAc(b1-4)[Fuc(a1-6)]GlcNAc
# How it was run: as §1
# [22] = molecular target: Gal(b1-3)[GlcNAc(b1-6)]GalNAc
# How it was run: as §1
# [23] = molecular target: Gal(b1-4)GlcNAc(b1-2)[Gal(b1-4)GlcNAc(b1-6)]Man(a1-6)[Gal(b1-4)GlcNAc(b1-2)Man(a1-3)]Man(b1-4)GlcNAc(b1-4)[Fuc(a1-6)]GlcNAc
# How it was run: as §1
binder,measurement,setting,value
"Clec12b (Mus musculus), Q149M0 (protein) MSDEVTYATLMLQDSARVRGNQDGNNLRKEGHPAQSSLWRGAALSLMTLCLVLVTGLVTLATMFLQVSNDINSDSEKLSQLQKSIHPQQDNLSESLNSSRKSLTEESLQSQISALLERQEQMATKLCKEFLIHASDHKCNPCPKTWQWYGNSCYYFSINEEKSWSDSRKDCIDKNATLVKIDSTEERDLLQSQLSLTFSFFWLGLSWNSSGRNWLWEDGSFPPPTLFSDKELASFNGSRDCAYFERGNIYASRCSAEIPWICEKTASLVKTEDLD",glycan array binding signal (z-score),Fuc(a1-2)Gal(b1-3)GalNAc,-0.451
same,glycan array binding signal (z-score),[1],0.211
same,glycan array binding signal (z-score),[2],-0.395
same,glycan array binding signal (z-score),[3],2.66
same,glycan array binding signal (z-score),[4],3.25
same,glycan array binding signal (z-score),[5],-0.484
same,glycan array binding signal (z-score),[6],2.58
same,glycan array binding signal (z-score),[7],2.82
same,glycan array binding signal (z-score),Fuc(a1-2)Gal6S(b1-4)Glc,0.808
same,glycan array binding signal (z-score),[8],-0.568
same,glycan array binding signal (z-score),[9],-0.052
same,glycan array binding signal (z-score),[10],0.853
same,glycan array binding signal (z-score),[11],4.57
same,glycan array binding signal (z-score),[12],-0.749
same,glycan array binding signal (z-score),[13],-0.115
same,glycan array binding signal (z-score),[14],0.308
same,glycan array binding signal (z-score),[15],-0.288
same,glycan array binding signal (z-score),Fuc(a1-3)GlcNAc,-0.323
same,glycan array binding signal (z-score),Gal(a1-3)Gal(b1-3)GlcNAc,5.35
same,glycan array binding signal (z-score),[16],-0.324
same,glycan array binding signal (z-score),Gal(a1-3)Gal(b1-4)GlcNAc,0.53
same,glycan array binding signal (z-score),Gal(b1-2)Gal,2.74
same,glycan array binding signal (z-score),[17],-0.587
same,glycan array binding signal (z-score),[18],-0.41
same,glycan array binding signal (z-score),[19],-0.588
same,glycan array binding signal (z-score),Gal(b1-3)GlcNAc6S,0.486
same,glycan array binding signal (z-score),[20],0.927
same,glycan array binding signal (z-score),[21],3.71
same,glycan array binding signal (z-score),[22],-0.137
same,glycan array binding signal (z-score),[23],0.226
